For some assays here: Results with a measured potency or affinity are listed apart.
Tests used:
Set-up in all cases: scale not given: direction of the effect not stated beside the values
[1] = molecular target: Protein translocase subunit SecA (Escherichia coli (strain K12)) (UniProt P10408); test: Assay to Identify E. coli SecA ATPase Inhibitors; type: functional; conditions: 30 µM
[2] = molecular target: T1, Ubiquitin-activating enzyme e1, putative (Leishmania donovani (strain BPK282A1)) (UniProt E9BSI1); test: Leishmania donovani Ubiquitin Activating Enzyme (LdE1); type: functional; conditions: 30 µM
T1 sequence (whole entry): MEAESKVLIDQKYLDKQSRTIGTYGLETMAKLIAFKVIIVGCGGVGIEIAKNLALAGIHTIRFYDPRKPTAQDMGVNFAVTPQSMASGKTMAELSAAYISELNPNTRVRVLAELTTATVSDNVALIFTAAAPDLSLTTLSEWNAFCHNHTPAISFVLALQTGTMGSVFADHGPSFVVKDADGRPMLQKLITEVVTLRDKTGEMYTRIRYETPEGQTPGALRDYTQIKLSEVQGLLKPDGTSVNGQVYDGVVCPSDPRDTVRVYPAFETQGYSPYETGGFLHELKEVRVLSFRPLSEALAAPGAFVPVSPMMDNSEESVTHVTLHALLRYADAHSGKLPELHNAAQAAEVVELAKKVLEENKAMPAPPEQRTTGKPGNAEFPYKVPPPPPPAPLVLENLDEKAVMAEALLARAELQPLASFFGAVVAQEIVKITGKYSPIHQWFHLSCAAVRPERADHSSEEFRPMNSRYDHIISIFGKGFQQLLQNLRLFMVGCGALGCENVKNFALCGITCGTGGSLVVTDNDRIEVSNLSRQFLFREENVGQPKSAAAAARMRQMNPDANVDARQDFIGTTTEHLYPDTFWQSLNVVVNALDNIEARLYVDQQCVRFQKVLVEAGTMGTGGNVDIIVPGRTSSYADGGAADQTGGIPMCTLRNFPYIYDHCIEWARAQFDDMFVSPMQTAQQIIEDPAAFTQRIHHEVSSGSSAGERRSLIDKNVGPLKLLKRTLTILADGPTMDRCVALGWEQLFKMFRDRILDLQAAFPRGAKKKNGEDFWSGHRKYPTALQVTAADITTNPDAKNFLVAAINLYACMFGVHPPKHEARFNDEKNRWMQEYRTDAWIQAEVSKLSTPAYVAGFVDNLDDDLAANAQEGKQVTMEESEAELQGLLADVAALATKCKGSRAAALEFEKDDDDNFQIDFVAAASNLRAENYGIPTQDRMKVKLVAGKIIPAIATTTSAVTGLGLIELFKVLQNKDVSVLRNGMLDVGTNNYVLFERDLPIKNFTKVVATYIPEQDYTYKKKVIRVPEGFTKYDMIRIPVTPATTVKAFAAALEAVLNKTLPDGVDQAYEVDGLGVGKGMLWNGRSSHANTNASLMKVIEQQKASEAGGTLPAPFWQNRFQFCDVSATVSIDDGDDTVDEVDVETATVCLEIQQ

[3] = molecular target: AMP-activated protein kinase, AMPK (Homo sapiens) (UniProt P54646+O43741+P54619+Q9UGJ0+Q9Y478+Q13131+Q9UGI9); test: AMP-dependent Kinase enzyme assay. An in vitro enzyme assay that detects ADP turnover that is directly proportional to AMPK activity. This uses naive AMPK that is activated during the assay with MK-8722; type: functional; conditions: 30 µM
[4] = molecular target: Sialic acid-binding Ig-like lectin 9 (Homo sapiens) (UniProt Q9Y336); test: Hs-Siglec9 ALPHAscreen SOP 20170721; conditions: 10 µM
Sialic acid-binding Ig-like lectin 9 (Homo sapiens), sequence (Q9Y336 whole entry): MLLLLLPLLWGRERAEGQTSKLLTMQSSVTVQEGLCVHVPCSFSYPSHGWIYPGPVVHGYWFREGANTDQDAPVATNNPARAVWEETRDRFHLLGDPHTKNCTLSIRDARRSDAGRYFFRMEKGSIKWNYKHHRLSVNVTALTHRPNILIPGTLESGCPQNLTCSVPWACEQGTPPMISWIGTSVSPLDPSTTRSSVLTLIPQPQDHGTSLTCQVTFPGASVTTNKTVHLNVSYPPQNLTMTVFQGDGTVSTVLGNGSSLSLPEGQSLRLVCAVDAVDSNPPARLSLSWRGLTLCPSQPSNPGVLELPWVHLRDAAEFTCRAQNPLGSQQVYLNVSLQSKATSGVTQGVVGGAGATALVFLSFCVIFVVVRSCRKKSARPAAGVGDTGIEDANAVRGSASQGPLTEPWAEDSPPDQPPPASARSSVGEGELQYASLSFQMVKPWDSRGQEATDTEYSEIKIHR

Trypanosoma cruzi = test: Trypanosoma cruzi phosphomannomutase and mannose-1-phosphate guanylyltransferase assay; type: functional; conditions: 10 µM
[5] = molecular target: T2, Arginase-2, mitochondrial (Homo sapiens) (UniProt P78540); test: in vitro enzyme assay to detect the production of urea directly proportional to the activity of Arginase II; type: functional; conditions: 33.3 µM; note: in the data most compounds retested in dose-response had high values
T2 sequence (whole entry): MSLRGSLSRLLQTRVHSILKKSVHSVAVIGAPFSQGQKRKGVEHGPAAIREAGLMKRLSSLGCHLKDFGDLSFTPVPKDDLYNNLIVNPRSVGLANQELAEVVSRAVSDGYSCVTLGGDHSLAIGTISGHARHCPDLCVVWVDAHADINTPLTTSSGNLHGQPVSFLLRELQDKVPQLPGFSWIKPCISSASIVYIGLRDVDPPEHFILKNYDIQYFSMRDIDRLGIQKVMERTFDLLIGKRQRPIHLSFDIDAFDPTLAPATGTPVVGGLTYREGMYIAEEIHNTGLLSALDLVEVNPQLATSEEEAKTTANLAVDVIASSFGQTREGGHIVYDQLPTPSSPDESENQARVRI

[6] = molecular target: T3, Proteasome subunit beta (Trypanosoma cruzi) (UniProt O96673); test: Trypanosoma cruzi proteasome chymotrypsin-like activity (TcProtChymo) assay.; note: in the data most compounds retested in dose-response had high values; type: functional; conditions: 9.37 µM
T3 sequence (whole entry): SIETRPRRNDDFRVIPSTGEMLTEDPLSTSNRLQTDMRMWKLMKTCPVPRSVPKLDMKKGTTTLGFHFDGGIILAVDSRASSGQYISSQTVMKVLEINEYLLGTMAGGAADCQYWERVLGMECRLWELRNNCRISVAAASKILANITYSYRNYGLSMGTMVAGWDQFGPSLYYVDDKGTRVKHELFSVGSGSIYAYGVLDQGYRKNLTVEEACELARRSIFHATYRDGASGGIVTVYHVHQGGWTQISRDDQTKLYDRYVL

Homo sapiens = species: Homo sapiens; test: To identify inhibition of the IFN signalling (Jak-Stat) pathway via expression of an eGFP reporter gene under the control of an IFN-stimulated response element (ISRE) containing MxA promoter.; type: functional; conditions: 30 µM
[7] = molecular target: T4, Tyrosyl-tRNA synthetase, putative (Trypanosoma cruzi (strain CL Brener)) (UniProt Q4DSP6); test: Trypanosoma cruzi tyrosyl tRNA synthetase (TcYRS) _High Tyrosine SOP; type: functional; conditions: 30 µM; note: in the data most compounds retested in dose-response had high values
T4 sequence (whole entry): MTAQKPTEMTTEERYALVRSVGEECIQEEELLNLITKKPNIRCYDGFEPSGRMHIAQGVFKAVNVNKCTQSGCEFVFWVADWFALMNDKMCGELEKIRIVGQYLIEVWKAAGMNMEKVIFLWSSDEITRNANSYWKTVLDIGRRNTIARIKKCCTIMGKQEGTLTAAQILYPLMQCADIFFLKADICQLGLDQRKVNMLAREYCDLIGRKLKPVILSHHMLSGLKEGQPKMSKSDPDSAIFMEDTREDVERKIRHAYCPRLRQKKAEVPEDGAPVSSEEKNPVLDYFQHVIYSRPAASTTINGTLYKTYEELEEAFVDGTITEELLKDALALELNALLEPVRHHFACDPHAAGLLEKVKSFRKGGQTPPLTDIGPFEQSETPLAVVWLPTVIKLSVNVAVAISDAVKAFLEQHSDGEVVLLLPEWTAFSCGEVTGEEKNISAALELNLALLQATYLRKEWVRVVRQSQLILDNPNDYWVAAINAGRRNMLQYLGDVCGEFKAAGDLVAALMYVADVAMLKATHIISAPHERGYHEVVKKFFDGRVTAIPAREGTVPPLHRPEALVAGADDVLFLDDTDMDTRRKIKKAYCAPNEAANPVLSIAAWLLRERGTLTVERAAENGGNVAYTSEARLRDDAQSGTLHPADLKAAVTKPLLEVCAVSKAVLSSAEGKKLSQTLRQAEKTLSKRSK

[8] = molecular target: T4, Tyrosyl-tRNA synthetase, putative (Trypanosoma cruzi (strain CL Brener)); test: Trypanosoma cruzi tyrosyl tRNA synthetase (TcYRS) SOP; type: functional; conditions: 30 µM
[9] = molecular target: Chromo domain-containing protein 1 (Saccharomyces cerevisiae (strain ATCC 204508 / S288c) (Baker's yeast)) (UniProt P32657); test: ScCHD-1 Enzyme Inhibition Assay; type: functional; conditions: 30 µM; note: in the data most compounds retested in dose-response had high values
Chromo domain-containing protein 1 (Saccharomyces cerevisiae (strain ATCC 204508 / S288c) (Baker's yeast)), sequence (P32657 whole entry, the tested form may be a part): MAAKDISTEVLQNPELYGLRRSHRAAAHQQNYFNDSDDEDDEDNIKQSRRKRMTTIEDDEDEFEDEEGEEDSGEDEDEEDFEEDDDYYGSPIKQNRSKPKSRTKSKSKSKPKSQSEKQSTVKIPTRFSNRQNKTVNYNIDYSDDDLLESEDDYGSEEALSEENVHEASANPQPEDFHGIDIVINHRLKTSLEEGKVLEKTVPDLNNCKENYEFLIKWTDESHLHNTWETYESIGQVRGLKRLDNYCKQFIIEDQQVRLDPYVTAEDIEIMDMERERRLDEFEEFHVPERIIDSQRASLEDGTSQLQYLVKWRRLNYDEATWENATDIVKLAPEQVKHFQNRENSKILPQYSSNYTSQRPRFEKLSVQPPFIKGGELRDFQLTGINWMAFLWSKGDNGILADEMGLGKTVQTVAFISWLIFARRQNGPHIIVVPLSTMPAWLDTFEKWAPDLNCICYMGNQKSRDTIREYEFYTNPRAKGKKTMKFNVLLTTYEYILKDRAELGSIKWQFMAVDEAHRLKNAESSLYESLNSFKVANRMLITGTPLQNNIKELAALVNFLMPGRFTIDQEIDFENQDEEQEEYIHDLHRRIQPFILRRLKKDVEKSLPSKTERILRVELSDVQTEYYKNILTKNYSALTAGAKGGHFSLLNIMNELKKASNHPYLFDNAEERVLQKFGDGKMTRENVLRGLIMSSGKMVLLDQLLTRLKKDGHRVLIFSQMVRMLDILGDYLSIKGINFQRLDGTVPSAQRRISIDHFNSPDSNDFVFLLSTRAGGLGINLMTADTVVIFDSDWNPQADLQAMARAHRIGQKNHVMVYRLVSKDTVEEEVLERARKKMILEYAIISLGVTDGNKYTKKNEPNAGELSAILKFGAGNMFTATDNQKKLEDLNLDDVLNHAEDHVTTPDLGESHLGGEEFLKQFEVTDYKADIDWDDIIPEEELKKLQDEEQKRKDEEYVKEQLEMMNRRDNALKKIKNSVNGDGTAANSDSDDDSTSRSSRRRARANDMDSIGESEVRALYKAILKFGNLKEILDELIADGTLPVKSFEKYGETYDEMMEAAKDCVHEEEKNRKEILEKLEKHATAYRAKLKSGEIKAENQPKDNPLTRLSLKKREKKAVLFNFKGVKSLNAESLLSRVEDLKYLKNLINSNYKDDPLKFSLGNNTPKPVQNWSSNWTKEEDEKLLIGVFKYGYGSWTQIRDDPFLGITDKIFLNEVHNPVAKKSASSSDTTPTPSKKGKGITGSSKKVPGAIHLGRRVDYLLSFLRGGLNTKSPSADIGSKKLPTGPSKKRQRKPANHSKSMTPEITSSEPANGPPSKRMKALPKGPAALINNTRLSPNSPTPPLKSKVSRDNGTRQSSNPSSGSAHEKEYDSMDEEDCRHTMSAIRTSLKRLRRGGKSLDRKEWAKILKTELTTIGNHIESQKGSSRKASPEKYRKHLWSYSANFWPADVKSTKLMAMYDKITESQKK

Protein translocase subunit SecA (Escherichia coli (strain K12)), sequence (P10408 whole entry): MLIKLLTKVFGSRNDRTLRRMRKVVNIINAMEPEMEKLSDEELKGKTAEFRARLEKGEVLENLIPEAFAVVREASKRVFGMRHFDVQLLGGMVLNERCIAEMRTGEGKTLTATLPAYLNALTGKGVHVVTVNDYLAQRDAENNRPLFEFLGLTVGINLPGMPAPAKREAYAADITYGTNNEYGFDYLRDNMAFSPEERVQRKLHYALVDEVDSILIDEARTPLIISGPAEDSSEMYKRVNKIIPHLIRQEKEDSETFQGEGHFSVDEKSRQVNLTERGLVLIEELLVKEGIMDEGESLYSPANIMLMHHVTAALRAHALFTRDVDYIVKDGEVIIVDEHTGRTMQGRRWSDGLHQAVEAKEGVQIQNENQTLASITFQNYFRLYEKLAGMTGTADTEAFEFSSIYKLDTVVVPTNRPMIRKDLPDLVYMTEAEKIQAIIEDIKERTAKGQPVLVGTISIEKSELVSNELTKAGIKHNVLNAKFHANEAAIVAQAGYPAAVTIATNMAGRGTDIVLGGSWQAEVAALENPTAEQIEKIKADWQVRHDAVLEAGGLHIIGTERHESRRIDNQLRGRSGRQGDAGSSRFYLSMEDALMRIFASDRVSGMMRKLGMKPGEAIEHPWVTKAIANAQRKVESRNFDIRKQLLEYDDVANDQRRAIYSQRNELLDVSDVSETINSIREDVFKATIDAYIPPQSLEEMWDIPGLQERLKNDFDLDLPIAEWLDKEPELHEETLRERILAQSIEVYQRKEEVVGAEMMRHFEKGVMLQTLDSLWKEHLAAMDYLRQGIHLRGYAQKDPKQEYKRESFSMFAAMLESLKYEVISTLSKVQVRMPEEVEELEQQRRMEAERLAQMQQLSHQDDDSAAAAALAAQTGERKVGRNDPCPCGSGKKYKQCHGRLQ

Row | SMILES | Percent Effect [1] [%] | Percent Effect [2] [%] | Percent Effect [3] [%] | Percent Effect [4] [%] | Percent Effect (Trypanosoma cruzi) [%] | Percent Effect [5] [%] | Percent Effect [6] [%] | Percent Effect (Homo sapiens) [%] | Percent Effect [7] [%] | Percent Effect [8] [%] | Percent Effect [9] [%]
1 | c1ccc(CN2CCCC2Cn2cncn2)nc1 (configuration not stated) | -2.52 | -2.53 | 3.76 | 6.27 | 3.87 | -0.76 | 5.32 | -14.3 | 9.36 | 3.8 | -4.39
2 | COc1cc(CN2CC[C@@]3(CCCO3)[C@@H](O)C2)ccc1F | -3.6 | 14.9 | 6.46 | -2.68 | 2.96 | 0.696 | 3.74 | -18.1 | 6.45 | 16.9 | -12.2
3 | Cc1cnn(CC2CCCCN2C(=O)Cc2csc(C)n2)c1 (configuration not stated) | -3.54 | -3.8 | 5.27 | 1.29 | -5.64 | -0.645 | 6.17 | 13.6 | 2.08 | -2.53 | -19.5
4 | O=C(c1n[nH]c(=O)c2ccccc12)N1CCCCC1c1ccn[nH]1 (configuration not stated) | -1.96 | 1.35 | 14.9 | -7.74 | -5.53 | -8.12 | 1.72 | 0.863 | 4.3 | 6.49 | -5.69
5 | O=C(Cc1ccc2c(c1)OCCO2)NC1CCCC1 | -5.5 | 18.2 | 2.67 | -8.79 | -11.2 | -2.85 | 5.74 | 32.2 | 1.94 | 7.32 | -5.69
6 | CCn1cc2c(n1)CN(Cc1ccoc1)CC2COCC1CC1 (configuration not stated) | -5.08 | -10.8 | -0.58 | 2.38 | 6.64 | -1.67 | 7.69 | -8.7 | 11.9 | 8.54 | -4.61
7 | O=C(Cn1nc(-c2ccc(F)cc2)oc1=O)Nc1ccccc1 | 0.224 | 21.1 | -0.861 | -9.34 | 3.01 | -2.3 | 21.6 | 7.21 | 6.37 | 21.9 | -11.6
8 | O=C(Cc1ccc2c(c1)OCO2)N1CCN(c2cnccn2)CC1 | -1.75 | 15.8 | -3.5 | 4.13 | 6.77 | 4.21 | 8.69 | 2.58 | 5.39 | 21.9 | -11.8
9 | CN(C)C[C@H]1OC[C@@H]2CCN(C(=O)c3ccco3)C[C@@H]21 | -8.17 | -2.7 | -0.601 | -7.74 | -3.23 | 0.248 | -0.0858 | 11.6 | 1.07 | 3.7 | 0.795
10 | c1ncn(CC2CCCN(Cc3nc(C4CC4)no3)C2)n1 (configuration not stated) | -5.67 | 10.1 | -7.43 | 8.58 | 8.59 | -4.56 | -3.36 | -5.79 | 6.4 | 13.9 | -1.7
11 | Cc1ccc(OCCC(=O)NC2CCc3nccn3C2)cc1 (configuration not stated) | -6 | 0 | 7.39 | 1.52 | -1.07 | -13 | 17.6 | -12.9 | 5.32 | 13 | -2.38
12 | CCC(O)CNC(=O)C1(N(C)Cc2ccccc2)Cc2ccccc2C1 (configuration not stated) | -4.2 | 2.67 | 3.26 | -1.75 | -2.63 | 3.12 | 8.72 | -26.6 | 1.64 | 8.64 | -5.97
13 | COCCO[C@@H]1CCN(C(=O)c2ccc(C)o2)[C@@H]1Cc1cnn(C)c1 | -5.35 | -2.7 | -1.64 | -4.98 | -2.54 | -2.08 | 7.69 | -13 | 0.99 | -1.22 | 4.49
14 | O=C(Nc1ccccn1)C1=NN(c2ccccc2)C(=O)CN1 | 0.648 | 25.3 | -3.03 | -13.4 | 1.6 | -5.32 | 11.9 | 9.82 | 6.4 | 24.1 | -12.2
15 | CC1=N[C@@]2(CC[C@@H]3CN(Cc4ccccc4F)C[C@@H]32)C(=O)N1CC1CC1 | -5 | 0 | 5.98 | -2.03 | -0.195 | -2.5 | 2.96 | 11.1 | 4.95 | 3.66 | 1.49
16 | COc1ccc(C2(CNC(C)c3nnc(C)o3)CCCCC2)cc1 (configuration not stated) | -1.33 | -8.11 | -8.86 | 6.11 | 8.69 | -4.76 | 6.03 | 5.78 | 0.529 | 0 | 0.233
17 | NCCn1nc(C2CCN(C(=O)CC3CCCCC3)C2)c2nccnc21 (configuration not stated) | -2.44 | -10.7 | 3.88 | 8.44 | 1.57 | -3.5 | -10.5 | 11.9 | -8.51 | 8.97 | -1.74
18 | Cc1nc(C2CCCN(C(=O)c3ccc(N4CCCC4)nc3)C2)no1 (configuration not stated) | -3.94 | 3.8 | 7.78 | 4.58 | 3.18 | -8.39 | 1.37 | 13.9 | 4.17 | 12.7 | -26.5
19 | O=C(c1cscn1)N1CCC2(CCN(Cc3cccs3)CC2)C1 | -5.71 | 8.11 | 6.09 | -2.27 | 0.489 | 2.23 | 19 | 9.36 | 1.08 | 15.4 | 0.482
20 | O=C(NC1CCCC1)NC1CCC(C(=O)N2CCSCC2)CC1 (configuration not stated) | -4.05 | 2.6 | 5.55 | 0.598 | -5.61 | -2.76 | 3.33 | 23.7 | 2.15 | -1.24 | -0.623
21 | NC(=O)COc1cccc(C(=O)Nc2cnc3n2CCCC3)c1 | -4.34 | 6.94 | -7.99 | 1.81 | -1.26 | 6.18 | 10.7 | -0.649 | 8.42 | 15.4 | -3.57
22 | Cn1cnc(S(=O)(=O)NCCCN2CCCCCC2)c1Cl | -4.4 | 8.11 | -5.51 | 10.5 | -3.49 | 1.6 | 6.49 | 4.76 | 5.42 | 6.17 | -6.58

Reference: ChEMBL document CHEMBL3988442, “University of Dundee, Small-Polar-MMV Screening Library” (2021)
